In PubChem BioAssay (NCATS):
Records with an inconclusive call do not appear. A call without a number means that no potency is given here. Values without a mark were called inactive. Calls of active or inactive are those of the source. Calls come from the whole dose curve; as a rule, active = well fitted curve in the direction sought with a large enough effect; inconclusive = small, poorly fitted or top-dose-only effect, or another doubt; inactive = no such curve, though single readings can be large; an effect the other way counts as inactive or inconclusive.

What was measured:
[1] = NS1 protein of Zika virus - qHTS assay to identify small molecule inhibitors in human HEK 293 cells (AID 1347053); note: series mostly up to about 46 µM; nearly all actives have a fitted effect of over 55% in size
Procedure, shortened: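 HEK 293 cells, seeded 20 h at 37 C, were pretreated with compound 1 h, then infected with ZIKV MR766 (MOI = 0.5) for 24 h. NS1 was read by TR-FRET with two anti-NS1 antibodies, normalized to uninfected and infected wells.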

[2] = qHTS of pediatric cancer cell lines to identify multiple opportunities for drug repurposing: Primary screen for TC32 cells (AID 1347089); note: nearly all actives have a fitted effect of over 60% in size; note: potency is the fitted concentration of half-maximal effect
Procedure, shortened: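 TC32 cells, 500-1,000/well in growth medium, compound-treated 48 h at 37 °C; viability from CellTiter-Glo luminescence. Primary screen: MIPE 11-point (0.78 nM–46 µM final), NPC 8-point (0.59 nM–46 µM final); confirmatory at 11-point dilutions.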

[3] = qHTS of pediatric cancer cell lines to identify multiple opportunities for drug repurposing: Primary screen for SJ-GBM2 cells (AID 1347091); note: potency is the fitted concentration of half-maximal effect
Procedure, shortened: (§1)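 Cell viability, CellTiter-Glo luminescence; 500-1,000 cells/well, 8- or 11-point titration, 48 h compound exposure at 37 degrees C, 5% CO2. Controls: DMSO neutral, bortezomib 2.3 µM final as positive.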

[4] = qHTS of pediatric cancer cell lines to identify multiple opportunities for drug repurposing: Primary screen for A673 cells (AID 1347092); note: nearly all actives have a fitted effect of over 45% in size; note: potency is the fitted concentration of half-maximal effect
Procedure, shortened: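 A673 cells (500-1,000 cells/well) were treated 48 hours at 37 degrees C with compounds at 11-point (0.78 nM to 46 µM) or 8-point (0.59 nM to 46 µM) dilutions. Viability read by CellTiter-Glo luminescence; concentration-response curves fitted.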

[5] = qHTS of pediatric cancer cell lines to identify multiple opportunities for drug repurposing: Primary screen for SK-N-MC cells (AID 1347093); note: potency is the fitted concentration of half-maximal effect; for activity change, negative = cytotoxic: series mostly up to about 46 µM
Procedure, shortened: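 Metabolically active cells were quantified by ATP-dependent luminescence (CellTiter-Glo, 15 min at room temperature) following 48 h treatment. Cells had been plated at 500-1,000 per well and settled for 5 h beforehand.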

[6] = qHTS of pediatric cancer cell lines to identify multiple opportunities for drug repurposing: Primary screen for BT-37 cells (AID 1347094); note: potency is the fitted concentration of half-maximal effect; for activity change, negative = cytotoxic: series mostly up to about 57 µM
Procedure, shortened: (§2)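 Following a 5-hour attachment period, cells at 500-1,000/well received compounds and were cultured for 48 hours. CellTiter-Glo was added and luminescence read to estimate viable, metabolically active cells.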

[7] = qHTS of pediatric cancer cell lines to identify multiple opportunities for drug repurposing: Primary screen for NB-EBc1 cells (AID 1347095); note: potency is the fitted concentration of half-maximal effect
Procedure, shortened: as §2

[8] = qHTS of pediatric cancer cell lines to identify multiple opportunities for drug repurposing: Primary screen for U-2 OS cells (AID 1347096); note: nearly all actives have a fitted effect of over 50% in size
Procedure, shortened: (§3)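 Cells (500-1,000/well) rested 5 h, then received compounds for 48 h; metabolically active cells were measured by CellTiter-Glo luminescence. Final concentrations spanned up to 46 µM (MIPE, 11-point) or 0.59 nM-46 µM (NPC, 8-point) in primary screens, 11-point in follow-ups.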

[9] = qHTS of pediatric cancer cell lines to identify multiple opportunities for drug repurposing: Primary screen for Saos-2 cells (AID 1347097); note: nearly all actives have a fitted effect of over 40% in size; note: potency is the fitted concentration of half-maximal effect
Procedure, shortened: as §2

[10] = qHTS of pediatric cancer cell lines to identify multiple opportunities for drug repurposing: Primary screen for SK-N-SH cells (AID 1347098); note: nearly all actives have a fitted effect of over 65% in size; note: potency is the fitted concentration of half-maximal effect
Procedure, shortened: as §3

[11] = qHTS of pediatric cancer cell lines to identify multiple opportunities for drug repurposing: Primary screen for NB1643 cells (AID 1347099); note: nearly all actives have a fitted effect of over 50% in size; note: potency is the fitted concentration of half-maximal effect
Procedure, shortened: as §2

[12] = qHTS of pediatric cancer cell lines to identify multiple opportunities for drug repurposing: Primary screen for LAN-5 cells (AID 1347100); note: potency is the fitted concentration of half-maximal effect
Procedure, shortened: as §3

[13] = qHTS of pediatric cancer cell lines to identify multiple opportunities for drug repurposing: Primary screen for BT-12 cells (AID 1347101); note: nearly all actives have a fitted effect of over 25% in size
Procedure, shortened: as §3

[14] = qHTS of pediatric cancer cell lines to identify multiple opportunities for drug repurposing: Primary screen for DAOY cells (AID 1347090); note: nearly all actives have a fitted effect of over 55% in size; note: potency is the fitted concentration of half-maximal effect; for activity change, negative = cytotoxic: series mostly up to about 46 µM
Procedure, shortened: as §1

COc1ccccc1N1CCN(CCCCNC(=O)c2ccc(-c3ccc(C(C)=O)cc3)cc2)CC1
Potency [1]: inactive
Potency [2]: inactive
Potency [3]: inactive
Potency [4]: inactive
Potency [5]: inactive
Potency [6]: inactive
Potency [7]: inactive
Potency [8]: inactive
Potency [9]: inactive
Potency [10]: inactive
Potency [11]: inactive
Potency [12]: inactive
Potency [13]: inactive

Cc1ccc(O)c([C@H](CCN(C(C)C)C(C)C)c2ccccc2)c1
Potency [1]: inactive
Potency [2]: inactive
Potency [3]: inactive
Potency [6]: inactive
Potency [8]: inactive
Potency [9]: inactive
Potency [11]: inactive
Potency [13]: inactive

Cc1ccccc1OCC(O)CO (stereo not given)
Potency [1]: inactive
Potency [2]: inactive
Potency [3]: inactive
Potency [4]: inactive
Potency [5]: inactive
Potency [6]: inactive
Potency [7]: inactive
Potency [9]: inactive
Potency [11]: inactive
Potency [12]: inactive
Potency [13]: inactive

COc1cc(C(=O)N2CCCCCCC2)cc(OC)c1OC
Potency [1]: inactive
Potency [2]: inactive
Potency [4]: inactive
Potency [5]: inactive
Potency [6]: inactive
Potency [7]: inactive
Potency [8]: inactive
Potency [9]: inactive
Potency [10]: inactive
Potency [11]: inactive
Potency [13]: inactive

O=C(NC1CCN(CCc2c[nH]c3ccccc23)CC1)c1ccccc1
Potency [1]: inactive
Potency [2]: inactive
Potency [3]: inactive
Potency [4]: inactive
Potency [5]: inactive
Potency [6]: inactive
Potency [7]: inactive
Potency [8]: inactive
Potency [9]: inactive
Potency [10]: inactive
Potency [11]: inactive
Potency [12]: inactive
Potency [13]: inactive

CN(Cc1ccc(C(C)(C)C)cc1)Cc1cccc2ccccc12
Potency [1]: inactive
Potency [2]: inactive
Potency [3]: inactive
Potency [4]: inactive
Potency [6]: inactive
Potency [7]: inactive
Potency [8]: inactive
Potency [10]: inactive
Potency [11]: inactive
Potency [12]: inactive
Potency [13]: inactive

CC[C@H](c1ccc(O)cc1)[C@@H](CC)c1ccc(O)cc1
Potency [1]: inactive
Potency [3]: 3.35 µM (active)
Potency [9]: 23.7 µM (active)
Potency [10]: 19.4 µM (active)
Potency [12]: inactive

O=c1[nH]c(=O)n([C@H]2C[C@H](O)[C@@H](CO)O2)cc1F
Potency [1]: inactive
Potency [2]: 0.264 µM (active)
Potency [4]: 0.841 µM (active)
Potency [5]: 6.68 µM (active)
Potency [7]: 2.37 µM (active)
Potency [8]: inactive
Potency [10]: inactive
Potency [11]: inactive
Potency [12]: 1.33 µM (active)

Cc1ccc2c(Br)cc(Br)c(O)c2n1
Potency [1]: inactive
Potency [14]: 8.41 µM (active)
Potency [3]: 13.3 µM (active)
Potency [4]: 2.66 µM (active)
Potency [5]: 11.9 µM (active)
Potency [6]: 8.71 µM (active)
Potency [7]: 2.99 µM (active)
Potency [11]: 15 µM (active)
Potency [12]: 11.9 µM (active)

CCN(CC)CCOc1ccc2c(c1)C(=O)c1cc(OCCN(CC)CC)ccc1-2
Potency [1]: inactive
Potency [9]: inactive
Potency [10]: 34.4 µM (active)
Potency [12]: 23.7 µM (active)

CN1CCN(c2c(F)cc3c(=O)c(C(=O)O)cn4c3c2SCC4)CC1
Potency [1]: inactive
Potency [2]: inactive
Potency [5]: inactive
Potency [6]: inactive
Potency [7]: inactive
Potency [8]: inactive
Potency [9]: inactive
Potency [10]: inactive
Potency [11]: inactive
Potency [12]: inactive
Potency [13]: inactive

CCc1oc2ccccc2c1C(=O)c1cc(I)c(O)c(I)c1
Potency [1]: inactive
Potency [2]: inactive
Potency [4]: inactive
Potency [6]: inactive
Potency [8]: inactive
Potency [10]: inactive
Potency [12]: inactive

N=C(N)N1CCc2ccccc2C1
activity change, negative = cytotoxic [2]: 1.67% [at 4.81 µM]
activity change, negative = cytotoxic [14]: -21.6% [at 4.84 µM]
activity change, negative = cytotoxic [3]: 1.07% [at 4.84 µM]
activity change, negative = cytotoxic [4]: -18% [at 4.84 µM]
activity change, negative = cytotoxic [5]: -27.9% [at 4.84 µM]
activity change, negative = cytotoxic [6]: -4.38% [at 6.03 µM]
activity change, negative = cytotoxic [7]: 5.74% [at 4.84 µM]
activity change, negative = cytotoxic [8]: -4.95% [at 4.84 µM]
activity change, negative = cytotoxic [10]: -21.9% [at 6 µM]
activity change, negative = cytotoxic [11]: -5.24% [at 4.84 µM]
activity change, negative = cytotoxic [12]: -2.04% [at 4.84 µM]
activity change, negative = cytotoxic [13]: -5.09% [at 6.03 µM]

CCOc1ccccc1C(N)=O
Potency [2]: inactive
Potency [14]: inactive
Potency [3]: inactive
Potency [4]: inactive
Potency [5]: inactive
Potency [6]: inactive
Potency [7]: inactive
Potency [8]: inactive
Potency [9]: inactive
Potency [10]: 30.7 µM (active)
Potency [12]: inactive

O=C(O)c1ccc(S(=O)(=O)N(Cl)Cl)cc1
Potency [2]: inactive
Potency [14]: inactive
Potency [3]: inactive
Potency [4]: inactive
Potency [5]: inactive
Potency [6]: inactive
Potency [7]: inactive
Potency [9]: inactive
Potency [10]: inactive
Potency [11]: inactive
Potency [12]: inactive
Potency [13]: inactive

CCN1CCCC(OC(=O)C(c2ccccc2)c2ccccc2)C1 (stereo not given)
Potency [2]: inactive
Potency [14]: inactive
Potency [3]: inactive
Potency [4]: inactive
Potency [5]: inactive
Potency [6]: inactive
Potency [7]: inactive
Potency [8]: inactive
Potency [9]: inactive
Potency [11]: inactive
Potency [12]: inactive
Potency [13]: inactive

Cl/C(=C\n1cncn1)c1ccc(Cl)cc1Cl
Potency [2]: inactive
Potency [14]: inactive
Potency [3]: inactive
Potency [4]: inactive
Potency [5]: inactive
Potency [6]: inactive
Potency [7]: inactive
Potency [8]: inactive
Potency [9]: inactive
Potency [10]: inactive
Potency [11]: inactive
Potency [13]: inactive

COc1ccc(-c2cc(C(F)F)nn2-c2ccc(S(N)(=O)=O)cc2)cc1F
Potency [2]: inactive
Potency [14]: inactive
Potency [3]: inactive
Potency [4]: inactive
Potency [5]: inactive
Potency [6]: inactive
Potency [7]: inactive
Potency [8]: inactive
Potency [9]: inactive
Potency [10]: inactive
Potency [11]: inactive
Potency [12]: inactive

NC(=S)N/N=C/c1cccnc1
Potency [2]: inactive
Potency [14]: inactive
Potency [3]: inactive
Potency [5]: inactive
Potency [6]: inactive
Potency [7]: inactive
Potency [8]: inactive
Potency [9]: inactive
Potency [10]: inactive
Potency [11]: inactive
Potency [12]: inactive
Potency [13]: inactive
